High-throughput results deposited in PubChem BioAssay by Broad Institute.
The list is a sample of the results.
aSyn 5UTR act – Activators via SNCA 5'UTR binding, MLPCN | alpha-synuclein 5'UTR reporter, activators screen | activity score, % (tested at 7.5 µM), hits read low | hit rate 7.1% among 300,000; in the data active = activity score below about -60%
* marks the source's active call; other numbers are inactive results.

SMILES	aSyn 5UTR act
C/C(=N\O)c1ccc2c3c([nH]c2c1)CCCC3	-80*
CCCC(=O)c1ccc(N2CCCCCC2)c(F)c1	-137*
CCOc1ccc(-c2cn(-c3cccc(SC)c3)c(=O)[nH]2)cc1	-72*
Cc1ccccc1-n1c(C)nnc1SCc1nc2ccccc2s1	-250*
Cc1cc(Cl)c2oc(C(=O)N(C)C3CCOC3)c(C)c2c1 (stereo not given)	-108*
COC(=O)c1ccsc1NC(=O)c1ccc2c(c1)OCCO2	-97*
Cc1ccc(-c2ccc(S(=O)(=O)N3CC(C)OC(C)C3)cc2)cc1 (stereo not given)	-78*
CCc1ccc(/C=N/NC(=O)c2cc(-c3ccncc3)nc3ccccc23)s1	83
COc1ccc(-c2nnc(NC(=O)c3ccco3)s2)cc1	-122*
C#CCSc1ncc(-c2ccccc2)cn1	-101*
O=C1N=C(N2CCOCC2)S/C1=C1\C(=O)N(Cc2ccccc2)c2ccccc21	-193*
O=C(N/N=C1\C(=O)c2cccc3cccc1c23)c1ccc(O)cc1	-137*
c1ccc(CCSc2nccn2-c2ccccc2)cc1	-121*
COc1ccccc1NC(=O)Nc1ccc2c(c1)CCC2	-126*
CCOC(=O)c1c(C)oc2c1c(C(c1cccnc1)N1CCOCC1)c(O)c1ccccc12 (stereo not given)	-245*
COc1ccc(NC(=O)c2cc3ccccc3cc2OC)cc1OC	-70*
[O-][n+]1onc2c3ccnnc3ccc21	-119*
O=C(COc1ccccc1Cl)N1CCc2ccccc2C1	-91*
COc1ccc(NC(=O)Cc2ccccc2)cc1	-101*
CCS(=O)(=O)c1ccc2oc(Nc3ccccc3Cl)nc2c1	-154*
CCC(=O)Nc1cccc(-c2nc3ccc(C)cc3o2)c1	-75*
COc1ccc(-c2nn(-c3ccccc3)cc2/C=N/NC(=O)c2ccc(Br)o2)cc1	-98*
COc1ccc(/C=N/Nc2cc(N(C)C)nc(N(C)C)n2)cc1	-65*
COc1cccc(C(=O)Nc2nc3ccccc3s2)c1	-108*
O=C(COc1ccc2ccccc2c1Br)NC(=S)Nc1cccc(CO)c1	-66*
SMILES	aSyn 5UTR act
O=C1C=C(NCCN2CCOCC2)C(=O)c2cnccc21	131
CC(C)(C)c1ccc(C(=O)Nc2cccnc2)cc1	-91*
O=C(N/N=C(\c1ccccc1)c1ccccn1)c1ccccc1Cl	68
CCOc1ccccc1C1N=C(c2ccc(OC)cc2)CC(c2ccccc2O)N1 (stereo not given)	-234*
Cc1ccccc1NC(=O)c1cc2ccccc2o1	-172*
CCOc1ccc(C(=O)N2CCc3ccccc32)cc1	-104*
OCCCCNc1cccc2ccccc12	-64*
COc1ccc2c(=O)c(-c3ccccc3)coc2c1	-65*
CCNC(=S)N/N=C/c1cc(C)n(-c2ccc(Cl)cc2)c1C	-125*
COc1ccc(S(=O)(=O)N2Cc3ccccc3CC2C(=O)Nc2nccs2)cc1 (stereo not given)	-158*
Cc1cc(C)c2nc(C)cc(N/N=C/c3ccc(O)cc3)c2c1	112
COc1ccc(OC)c(C(=O)Nc2ccc3[nH]ccc3c2)c1	-112*
CCOC(=O)c1ccc2[nH]c3c(c2c1)CCCC3	-124*
CCCCc1noc2c1/C(=N\O)CC(c1ccccc1)C2 (stereo not given)	-77*
Cc1onc(-c2c(Cl)cccc2Cl)c1C(=O)Nc1nc(C(C)(C)C)cs1	80
CN(CC(=O)Nc1ccc(Cl)c(S(=O)(=O)N(C)C)c1)Cc1ccccc1	-109*
Cc1ccc(OCCCn2c(=O)sc3ccccc32)cc1	-65*
COc1ccc(Nc2cnn(-c3nc4ccccc4s3)c(=O)c2Cl)cc1	-139*
Oc1ccccc1-c1nnc(-c2ccc(C(F)(F)F)cc2)o1	-126*
Cc1cc(/C=C2\NC(=S)N(C)C2=O)ccc1N1CCCC1	-206*
c1ccc2c(C3=NNC(=NC4CCCCC4)SC3)c[nH]c2c1	-140*
CCOC(=O)c1cccc(NC(=O)c2cc3ccccc3o2)c1	-110*
CCCCc1nnc(NC(=O)c2oc3ccccc3c2C)s1	-96*
Cc1ccc(C(=O)/C=C2\NCCNC2=O)cc1	-72*
COc1ccccc1C(=O)Nc1nc2ccc(S(C)(=O)=O)cc2s1	-118*
SMILES	aSyn 5UTR act
Fc1ccc(-c2cnn3c(-c4ccncc4)ccnc23)cc1	-69*
C[n+]1c(/C=C/c2ccc3c(c2)OCO3)ccc2ccccc21	-150*
Cc1cc(/C=C(\C#N)c2nc3ccccc3[nH]2)c(C)n1C	-224*
CCOC(=O)N1CCC(=NNc2nc3ccccc3s2)CC1	-112*
O=C(Nc1ccc(-c2cn3c(n2)SCC3)cc1)c1ccc2ccccc2n1	-186*
O=C(NCc1csc(-c2cccs2)n1)C1CCCCC1	-67*
COc1ccc(-c2csc(NC(=O)c3cccc(S(=O)(=O)N4CCN(C)CC4)c3)n2)cc1	-71*
C/C(=N\Nc1nc2ccccc2[nH]1)c1cc2ccccc2o1	-138*
Nn1c(SCc2c(F)cccc2F)nnc1-c1ccccn1	-159*
COc1ccc(NC(=O)CC2CC3CCC2C3)cn1 (stereo not given)	-68*
O=C(NC(=S)Nc1ccc(N2CCCCC2)cc1)c1ccc2c(c1)OCCO2	-125*
NC(=S)N/N=C/c1ccc(C23CC4CC(CC(C4)C2)C3)cc1	-310*
Cn1cc(/C=C(\NC(=O)c2ccccc2Cl)C(=O)NCCN2CCOCC2)c2ccccc21	-72*
Cn1c(/C=C/c2ccccc2)nc2ccccc2c1=O	-137*
O=C(Oc1ccccc1/C=C\C(=O)c1cc2ccccc2o1)c1cccc(F)c1	-234*
CC1CCN(c2nc3ccc(C(=O)N4CCN(Cc5ccc6c(c5)OCO6)CC4)cc3s2)CC1	-156*
COc1ccc(CNC(=O)Nc2ccccc2)cc1	-114*
COc1cc(/C=N/OCC(=O)Nc2cc(C)cc(C)c2)ccc1OCc1ccc(Cl)cc1	-128*
O=c1c2ccccc2nc2oc3ccccc3n12	-148*
O=C(c1ccc(-c2ccccc2Cl)o1)N1CCN(S(=O)(=O)c2cccs2)CC1	-114*
COc1cccc(-c2nc(CS(=O)(=O)c3ccccc3)no2)c1	-126*
Cc1ccc(N=Nc2c(C)[nH]n(-c3ccccc3)c2=O)c(C)c1	-78*
COc1ccc2c(c1)CC/C(=C/c1ccccn1)C2=O	-81*
Nc1ccc(-c2nc3ccc([N+](=O)[O-])cc3[nH]2)cc1	-84*
S=c1[nH]c(-c2ccccc2)cn1/N=C/c1ccc(Br)cc1	-81*
SMILES	aSyn 5UTR act
Cc1cc(NC(C)c2ccccc2)n2ncc(-c3ccccc3)c2n1 (stereo not given)	-83*
CCOC(=O)c1sc(NC(=O)Nc2cccc(Cl)c2)cc1C	-110*
O=C(CC(Nc1ccc(F)cc1)C(=O)O)c1ccccc1 (stereo not given)	-171*
COc1ccc(-c2nnc(SCC(=O)c3ccc[nH]3)o2)cc1	-107*
COc1c(Cl)cc(C(=O)NN)cc1Cl	99
Cc1ccc(C(=O)Nc2cc(Cl)ccc2OC(=O)c2ccc(C)cc2)cc1	-227*
CCOc1cccc2cc(-c3cn4cc(C)ccc4n3)c(=O)oc12	-83*
CCN(CC)CCN1C(=O)C(=O)/C(=C(/O)c2cnn(-c3ccccc3)c2C)C1c1ccc(C)o1 (stereo not given)	-77*
COc1cc(OC)cc(C(=O)NC(=S)NNC(=O)c2cnccn2)c1	73
CC(=O)Nc1ccccc1OCC(=O)c1cc(C)n(Cc2cccs2)c1C	-150*
